PubChem BioAssay (NCI)
This is part of a sample that, as a whole, favours compounds with a hit. Of some 83,000 tested, about 20% had one in any assay.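 Treatment: one concentration, 48 hours, 96-well format. Scoring: percent growth, with anything below 10 considered active.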 The source made the active and inactive calls.

Columns and labels:
Assay in all cases: NCI-60 one-dose screen, 48 h (100 = growth as untreated, 0 = no growth, -100 = all killed)
Details in all cases: 10 µM unless noted
[1] = tested on: SR leukemia
[2] = tested on: RPMI-8226 leukemia
[3] = tested on: OVCAR-5 ovarian
[4] = tested on: OVCAR-4 ovarian
[5] = tested on: SK-OV-3 ovarian
[6] = tested on: IGROV1 ovarian
[7] = tested on: OVCAR-3 ovarian
[8] = tested on: HS 578T breast
[9] = tested on: NCI/ADR-RES ovarian
[10] = tested on: T-47D breast
[11] = tested on: BT-549 breast
[12] = tested on: MDA-MB-435 melanoma
[13] = tested on: SW-620 colon
[14] = tested on: MCF7 breast
[15] = tested on: HCT-116 colon
[16] = tested on: HCC-2998 colon
[17] = tested on: KM12 colon
[18] = tested on: OVCAR-8 ovarian

Measured: growth

CC/C=C/[C@@H]1C=C[C@@H]2CCC[C@H]2[C@@H]1CC[C@H](O)[C@H](C)N
active: [1] -40.1% | [2] -50.2% | [3] -29% | [5] -15.9% | [6] 1.42% | [7] -64.8% | [8] -44.3% | [9] -33.4% | [10] -45.4% | [12] -89.3% | [13] -67.2% | [14] -85.8% | [15] -76.2% | [16] -88.6% | [17] -85.1%
inactive: [4] 32.8% | [11] 85.9%

CC[C@]1(O)C[C@H]2CN(CCc3c([nH]c4ccccc34)[C@@](C(=O)OC)(c3cc4c(cc3OC)N(C=O)[C@H]3[C@@](O)(C(=O)OC)[C@H](OC(C)=O)[C@]5(CC)C=CCN6CC[C@]43[C@@H]65)C2)C1
inactive: [4] 49.2% | [10] 54.8% | [13] 15.5%
active: [1] 9.82% | [2] -5.85% | [3] -47.6% | [5] -7.88% | [6] 4.04% | [7] -41.4% | [9] -62.6% | [11] -24.2% | [12] -43.7% | [14] 2.44% | [15] -36.7% | [17] 5.78%

CCCCOc1nc2ccc(Cl)cc2cc1/C=C/C(=O)/C=C1/CC(c2cc3cc(Cl)ccc3nc2OCCCC)Nc2ccccc2N1 (centres undefined)
inactive: [1] 91.2% | [18] 101% | [3] 93.8% | [4] 101% | [5] 86.1% | [6] 67.2% | [7] 102% | [8] 91.1% | [9] 98.3% | [10] 83.5% | [11] 96.6% | [12] 104% | [13] 98.7% | [14] 74.2% | [15] 97.6% | [16] 91.5%

CCCCS(=O)(=O)Oc1ccc(-c2nc(C)c(C(=O)OCC)s2)cc1C=O
active: [1] -14.3% | [15] 8.67%
inactive: [18] 45.4% | [3] 94.5% | [4] 75.2% | [5] 109% | [6] 42.6% | [7] 65% | [8] 63.6% | [9] 69% | [10] 80.6% | [11] 72.2% | [12] 37.1% | [13] 30.2% | [14] 35.6% | [16] 94.4% | [17] 57%

COc1ccc(/C(C)=C(\c2ccc(Cl)cc2)c2ccc(OCCCN(C)C)cc2)cc1F
active: [1] -19.7%
inactive: [18] 71.5% | [3] 72.6% | [4] 54.1% | [5] 81.9% | [6] 48.5% | [7] 63.5% | [8] 56.3% | [9] 77.1% | [10] 67.5% | [11] 88.3% | [12] 29.4% | [13] 38.3% | [14] 13% | [15] 21.2% | [16] 48.2% | [17] 29.2%

Nc1ccc2c(S(=O)(=O)O)ccc(S(=O)(=O)O)c2c1
inactive: [1] 83.4% | [2] 95.7% | [18] 91.6% | [4] 99.9% | [5] 95.6% | [6] 82.5% | [7] 117% | [10] 82.5% | [12] 107% | [13] 106% | [14] 93.1% | [15] 93.9% | [16] 98.7% | [17] 110%

CN(C)CCn1cc(-c2ccc3c(Nc4ccc(CC(=O)Nc5cccc(F)c5)cc4)ncnc3c2)cn1
active: [1] -20% [30 µM] | [18] -29.2% [30 µM] | [3] -91.8% [30 µM] | [4] -76.5% [30 µM] | [5] -26.4% [30 µM] | [6] -65.3% [30 µM] | [7] -78% [30 µM] | [8] -48.7% [30 µM] | [10] -39.7% [30 µM] | [11] -9.36% [30 µM] | [12] -71.7% [30 µM] | [13] -64.2% [30 µM] | [14] -56.9% [30 µM] | [15] -11.9% [30 µM] | [16] -91.5% [30 µM] | [17] -83.6% [30 µM]
inactive: [9] 52.4% [30 µM]

O=C1CSC(c2ccccc2O)N1c1nnc(Cn2cnnc2)o1 (centres undefined)
inactive: [1] 72.4% | [2] 71.1% | [3] 78.1% | [4] 86.4% | [5] 88.3% | [6] 73.9% | [7] 91.2% | [8] 88.1% | [9] 68.9% | [10] 71.2% | [11] 87.7% | [12] 97.8% | [13] 105% | [14] 54.6% | [16] 77.5% | [17] 84.3%

Clc1ccc(-c2nnc(-c3ccco3)o2)cc1
inactive: [1] 89.7% | [2] 93.8% | [3] 82.4% | [4] 95.4% | [5] 102% | [6] 93.8% | [7] 107% | [8] 107% | [9] 104% | [10] 99.2% | [11] 101% | [12] 89.7% | [13] 99.5% | [14] 95.2% | [15] 87.3% | [16] 94.4% | [17] 106%

Cn1cc(-c2ccc3ncc(-c4ccc(CC(=O)Nc5cc(C(C)(C)C)nn5C)cc4)cc3c2)cn1
inactive: [1] 11.6% [30 µM] | [3] 46.2% [30 µM] | [5] 12.6% [30 µM] | [8] 27.8% [30 µM] | [13] 22.2% [30 µM] | [15] 20.4% [30 µM] | [16] 29.6% [30 µM]
active: [18] 3.22% [30 µM] | [4] -21.8% [30 µM] | [6] 7.76% [30 µM] | [7] 7.38% [30 µM] | [9] -8.5% [30 µM] | [10] -3.95% [30 µM] | [11] -2.02% [30 µM] | [12] 2.73% [30 µM] | [14] 2.17% [30 µM] | [17] -40.1% [30 µM]

CCN(CC)CCOc1ccc(/C(=C(\C)c2ccc(F)c(OC)c2)c2ccc(Cl)cc2)cc1
active: [1] -22.2% | [13] -7.8% | [14] -3.59% | [15] 1.56% | [16] -33.2% | [17] -3.3%
inactive: [18] 17.4% | [3] 40.9% | [4] 26.6% | [5] 54% | [6] 29.7% | [7] 16.6% | [8] 16% | [9] 39.8% | [10] 18.8% | [11] 59.7% | [12] 15%

C=C(C=O)C1CCC2(C(=O)O)CCC3(C)C(CCC4C5(C)CCC(O)C(C)(C)C5CCC43C)C12 (centres undefined)
inactive: [18] 16.8% | [4] 34.2% | [5] 51% | [11] 17.4% | [12] 16%
active: [1] -2.18% | [2] -12.7% | [6] 6.56% | [7] -86.9% | [13] -14.5% | [14] 6.07% | [15] -92.3% | [16] -85.2% | [17] -87.8%

Clc1ccc(/C=C/c2nc(Nc3ccc(Cl)cc3)c3ccccc3n2)cc1
inactive: [1] 104% | [18] 102% | [3] 106% | [4] 112% | [5] 96.6% | [6] 78.2% | [7] 106% | [8] 103% | [9] 103% | [10] 91.2% | [11] 107% | [12] 109% | [13] 103% | [14] 80.9% | [15] 99.1% | [16] 106% | [17] 109%

CCOC(=O)c1sc2ccc(NCc3nc[nH]c3C)cc2c1NC(=O)c1cc(OC)c(OC)c(OC)c1
inactive: [1] 10.4% | [2] 80.1% | [3] 96.7% | [4] 74% | [5] 98.1% | [6] 89.5% | [7] 94% | [8] 99.2% | [9] 91.7% | [10] 76.2% | [11] 94.8% | [12] 71.7% | [13] 79.8% | [14] 62.6% | [15] 55.4% | [16] 106% | [17] 93.7%

CNC=O
active: [8] 2.14%
inactive: [1] 92.4% | [2] 103% | [3] 87.7% | [4] 115% | [5] 105% | [6] 95% | [7] 109% | [9] 59.5% | [10] 98.3% | [11] 168% | [12] 96.9% | [13] 93.5% | [14] 99.3% | [15] 95.8% | [16] 174% | [17] 95.5%

O=[N+]([O-])c1ccc(-c2cc3c(Nc4ccc(Cl)c(C(F)(F)F)c4)ncnc3s2)cc1
active: [5] -11.5% | [7] 5.57% | [9] 2.94% | [10] -6.08% | [11] 8.01% | [12] 5.4% | [14] 3.55% | [15] 6.29%
inactive: [1] 17% | [18] 10.1% | [3] 26.6% | [4] 11.1% | [6] 38% | [8] 37.9% | [13] 16.8% | [16] 19.2% | [17] 10.9%

O=C1Nc2ccccc2SC1c1ccccc1Cl (centres undefined)
inactive: [1] 10.4% | [2] 75% | [3] 98.1% | [4] 80.4% | [5] 114% | [6] 101% | [7] 83% | [8] 80.4% | [9] 101% | [10] 92.9% | [11] 82.9% | [13] 75.5% | [14] 119% | [15] 105% | [16] 124% | [17] 53.7%
active: [12] -12.6%
